PubChem BioAssay AID1117359 (Southern Research Institute, 2015)
In all, about 1,500 compounds went through this assay and about 460 (31%) were called active.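 How the source made its calls: active means viability at or below 80% at any tested concentration, marking the compound as toxic; inactive means the rest.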 These entries were drawn from the full list. Measured potencies and affinities stand elsewhere.

Test: THP-1 cell cytotoxicity, dose response, cytotoxicity control for Vif-APOBEC3G degradation inhibitor project, THP-1 cells (AID 1117359)
Settings: THP-1 viability, CellTiter-Glo luminescence, 72 h; series mostly up to 40 µM

Structure (SMILES)	outcome
CCOC(=O)C1=C(COC(=O)/C=C/c2ccco2)NC(=O)NC1C (stereo not drawn)	inactive
Cc1ccc(NC(=O)CN2C(=O)N/C(=C/c3ccco3)C2=O)cc1	inactive
C=CC1=C(C(=O)O)N2C(=O)C(NC(=O)Cc3ccccc3)C2SC1 (stereo not drawn)	inactive
Cc1cc(C(=O)NCCCN2CCCC2=O)no1	inactive
CCOC(=O)C1=C(c2ccccc2)NC(=O)NC1c1cc(Cl)c(O)c(OC)c1 (stereo not drawn)	inactive
Cc1nc(-c2noc(-c3ccccc3Cl)n2)c(C(F)(F)F)o1	inactive
COc1cccc(CC(=O)N2CCCC(CO)(Cc3ccc(F)cc3F)C2)c1 (stereo not drawn)	inactive
COc1ccc(/C=N/NC(=O)CN2CCN(Cc3ccccc3)CC2)cc1Br	inactive
O=C(COc1ccc([N+](=O)[O-])cc1)NC(C(=O)O)C(O)c1cccc([N+](=O)[O-])c1 (stereo not drawn)	inactive
COc1cc(NC(=O)CSCC(=O)N(C)C2CCCCC2)cc(OC)c1	inactive
O=C(O)COc1ccc2c(c1)O/C(=C\c1ccco1)C2=O	inactive
O=C(NC(=O)N1CCN(c2ccc([N+](=O)[O-])cn2)CC1)c1c(Cl)cccc1Cl	inactive
CC(C)(C)OC(=O)N1CCN(c2ccc([N+](=O)[O-])cc2)CC1	inactive
CCc1ccccc1NC(=S)N(Cc1ccc(OC)cc1)CC1CCC(C(=O)O)CC1 (stereo not drawn)	inactive
O=C(Cn1c(NCCO)nc2ccccc21)NCC(F)(F)F	inactive
COc1cc(C(=O)NNC(=S)NCc2ccco2)cc(OC)c1OC	inactive
Cc1ccc(C(CC(=O)NCc2ccco2)c2ccccc2)c(O)c1 (stereo not drawn)	inactive
Cc1ccc(C(=O)N/C(=C/c2cccnc2)C(=O)NCc2ccco2)cc1	inactive
O=C(O)CSc1c2c(nc3cc(C(=O)Nc4cccc(C(F)(F)F)c4)ccc13)CCC2	inactive
COc1cc(/C=C2/C(=O)c3cccc([N+](=O)[O-])c3C2=O)c(Br)cc1O	inactive
CCN(CC)c1ccc(NC(=O)CCS(=O)(=O)c2ccc(Br)cc2)c(C)c1	inactive
CCOC(=O)C(C)N1C(=O)S/C(=C\c2ccc(-c3ccccc3C(=O)O)o2)C1=O (stereo not drawn)	inactive

Structure (SMILES)	outcome
CNC[C@H](O)c1ccc(O)c(O)c1	inactive
CCN(CC)Cc1cc(O)c(CN(CC)CC)cc1O	inactive
COc1cccc(NC(=O)CSc2nnc(-c3ccco3)c(-c3ccco3)n2)c1	inactive
CCOC(=O)CNc1nc2ccccc2n2c(C)nnc12	inactive
COc1cc(NCCCNC(C)C)c2nccc(C)c2c1	inactive
COc1cc(CC(=O)NCC(C)(C)N2CCOCC2)cc(OC)c1OC	inactive
C[C@H](NC(=O)c1ccco1)C(=O)Nc1cccc([N+](=O)[O-])c1	inactive
COc1ccc(OC)c(N2C(=O)[C@@H]3C(c4ccccc4Cl)=NO[C@@H]3C2=O)c1	inactive
CCN(C(=O)CN1CCN(c2ccc(O)cc2)CC1)c1c(N)n(Cc2ccccc2)c(=O)[nH]c1=O	inactive
COC1=C(Br)C(=O)c2nc(C)ccc2C1=O	inactive
CCOc1cccc(=O)c2c(C)n(CC(=O)c3ccccc3)c(C)c12	inactive
COc1ccc(CNS(=O)(=O)c2cc(Br)cc3c2N(C(C)=O)C(C)C3)cc1 (stereo not drawn)	inactive
Cc1[nH]n(-c2nc(-c3ccccc3F)cc(=O)[nH]2)c(=O)c1CCO	inactive
COc1cc2ccccc2cc1C(=O)N1CCN(c2ccccc2O)CC1	inactive
O=[N+]([O-])c1ccc2c(c1)S(=O)c1ccccc1-2 (stereo not drawn)	inactive
C/C(=N\Nc1ccc([N+](=O)[O-])cc1[N+](=O)[O-])c1cc2c(ccc3ccccc32)oc1=O	inactive
CC1=Nc2cccc3cccc(c23)N1	inactive
CCS(=O)(=O)N1CCN(C(=O)c2cccc3ccccc23)CC1	inactive
O=c1c(O)cccc2cc(O)c(O)c(O)c12	inactive
CC12CCC(C(=O)Nc3ccc(Br)cn3)(OC1=O)C2(C)C (stereo not drawn)	inactive
COc1ccc(S(=O)(=O)N2CCC(C(=O)NCc3cccnc3)CC2)cc1Cl	inactive
O=C(Nc1ccc(C(=O)N2CCOCC2)cc1)c1ccccc1[N+](=O)[O-]	inactive

Structure (SMILES)	outcome
O/C=c1\ccc2cccc3nc(C(F)(F)F)nc1c23	inactive
Cc1ccc(C)c(NC(=S)NCc2ccccc2)c1	inactive
Cc1ccc(C(=O)NNS(=O)(=O)c2ccccc2[N+](=O)[O-])cc1	inactive
CN(C)c1ccc(N2C(=O)CSC2=S)cc1	inactive
CC(C)C(C)NC(=O)COc1ccc(S(=O)(=O)N2CCOCC2)cc1Cl (stereo not drawn)	inactive
O=C1CC(Nc2ccc(N3CCOCC3)cc2)C(=O)N1CCc1ccccc1 (stereo not drawn)	inactive
O=C(CNC(=O)c1ccc(Cl)cc1Cl)OCc1nnc(-c2ccccc2Br)o1	inactive
CCOC(=O)/C=C1\SC(C)C(=O)N1CC(=O)N(CCC#N)c1ccccc1 (stereo not drawn)	inactive
CC(C)CC(NC(=O)/C(=C/c1ccco1)NC(=O)c1ccc(Br)o1)C(=O)O (stereo not drawn)	inactive
CCC(C)(C)NC(=O)C(c1ccc(F)cc1)N(Cc1ccco1)C(=O)c1cnccn1 (stereo not drawn)	inactive
O=C(CCN1CCN(c2ccccc2)CC1)N/N=C/c1ccc(O)c(O)c1O	inactive
O=C(Cc1csc(N2CCOCC2)n1)N/N=C/c1ccc(O)c(O)c1O	inactive
CC1CCCN(CC(O)CN2CCN(CC(O)CN3CCCC(C)C3)C(C)C2)C1 (stereo not drawn)	inactive
COC(=O)c1ccccc1NC(=O)CCS(=O)(=O)c1ccc(Br)cc1	inactive
COc1cccc(NC(=O)CN(C)C(=O)CCCc2nc3ccccc3s2)c1	inactive
COC(=O)C1=C(O)/C(=C\c2ccc(CNC(=O)C(=O)Nc3ccc(C)c(C)c3)o2)N=C1C	inactive
Cc1cn(C2CCCCO2)c(=O)[nH]c1=O (stereo not drawn)	inactive
CC(=C\c1ccco1)/C=C1/SC(=S)N(CC(=O)O)C1=O	inactive
O=C(CCCN1C(=O)/C(=C\c2ccco2)SC1=S)Nc1ccc2ccccc2c1	inactive
COc1ccc(NC(=O)c2cccnc2C(=O)O)c(OC)c1	inactive
COC(=O)c1ccccc1NC(=O)CNC(=O)c1ccc(OC)cc1	inactive
O=C(O)c1c2c(nc3ccc(Cl)cc13)CCC2	inactive

Structure (SMILES)	outcome
COc1ccc(CNC(=O)c2sc3nc4c(c(C(F)(F)F)c3c2N)CCC4)cc1OC	inactive
Cc1ccc(C(c2nnnn2CC2CCCO2)N2CCN(C)CC2)cc1 (stereo not drawn)	inactive
O=[N+]([O-])c1cc2oc3c(c2c(C=NCc2ccncc2)c1O)CCCC3	inactive
COc1cc2c3c(c1OC)C1(C=CC(=O)C=C1)CC3N(C(=O)CCC(=O)O)CC2 (stereo not drawn)	inactive
Oc1ccc(-c2cn3c(n2)SCC3)cc1O	inactive
COc1ccc(OC)c(N/C(C)=C/C(=O)c2ccc(C)o2)c1	inactive
O=C(CCCCl)Nc1nc(-c2ccc3c(c2)OCCO3)cs1	inactive
COc1ccc(O)c(N)c1	inactive
CCCCCC#CCC#CCC#CCC#CCCCC(=O)O	inactive
CC(=O)Nc1cccc(-c2cc(-c3c(Cl)cccc3Cl)no2)c1	inactive
COc1ccc(NC(=O)/C=C/c2ccc(S(=O)(=O)N3CCOCC3)cc2)cc1	inactive
Cc1cc(-c2n[nH]c(=S)n2/N=C/C=C/c2ccco2)n[nH]1	inactive
COc1ccc(C)cc1NC(=O)COC(=O)CCC(=O)c1cccs1	inactive
N#Cc1ccccc1CN1C(=O)S/C(=C/c2cccn2-c2ccc(C(=O)O)cc2)C1=O	inactive
O=C(NCC(c1ccco1)N1CCCC1)c1cccc(S(=O)(=O)N2CCCCC2)c1 (stereo not drawn)	inactive
COc1cc(C(C2C(=O)CC(C)(C)CC2=O)C2C(=O)CC(C)(C)CC2=O)cc(OC)c1OC	inactive
COCCNC(=O)Nc1ccc2nc(-c3ccco3)c(-c3ccco3)nc2c1	inactive
O=C(NC1CC1)c1cc(-c2ccco2)nc2ccccc12	inactive
CC(C)CN(C(=O)CN1CCN(S(=O)(=O)c2ccccc2)CC1)c1c(N)n(CC(C)C)c(=O)[nH]c1=O	inactive
COC(=O)[C@@]1(Cc2ccc(OC)cc2)[C@H]2c3cc(C(=O)N(C)C)n(C[C@H](O)CO)c3C[C@H]2CN1C(=O)c1ccccc1	inactive
Cc1nc(C)c(C(=O)Nc2nc3c(C)cccc3s2)o1	inactive
O=C(Nc1nnc(C2CC2)s1)c1ccc(S(=O)(=O)c2ccccc2)cc1	inactive

Structure (SMILES)	outcome
S=c1[nH]nc(COc2ccc(Cl)cc2)o1	inactive
CCCCCCNS(=O)(=O)c1ccccc1Br	inactive
Clc1ncnc2scc(-c3ccccc3)c12	inactive
Nc1ccc(S(=O)(=O)c2cc(O)c3ccccc3c2O)cc1	inactive
CCOC(=O)/C(C#N)=C/c1c(OCC)n(CC)c2ccccc12	inactive
COc1ccc(CCN2C(=O)CC(Nc3ccc(N4CCOCC4)cc3)C2=O)cc1OC (stereo not drawn)	inactive
O=C1CCC(CCC(=O)N2CCCC(C(=O)c3ccc4c5c(cccc35)CC4)C2)=NN1 (stereo not drawn)	inactive
Nc1cc(N)c(OCC(F)(F)F)cc1OCC(F)(F)F	inactive
CC(=O)c1ccc2c(c1)C1C=CCC1C(c1ccncc1)N2 (stereo not drawn)	inactive
Cc1cccc(Cc2nnc(CCC(=O)N(C)C3CCOC3)o2)c1 (stereo not drawn)	inactive
CCCCn1c(N)c(N(CCC(C)C)C(=O)C2=NN(c3cc(C)ccc3C)C(=O)CC2)c(=O)[nH]c1=O	inactive
COc1ccccc1NS(=O)(=O)c1cccs1	inactive
CNc1ccc(Br)cc(C(=O)/C=C/c2cc(OC)ccc2OC)c1=O	inactive
CN(C)S(=O)(=O)c1cccc(NC(=S)N/N=C/c2ccc(O)c(O)c2O)c1	inactive
Cc1ccc(C=C2C(Cl)=C(Cl)C(Cl)=C2Cl)cc1	inactive
COC(=O)COc1ccc(S(=O)(=O)Nc2ccc(C(N)=O)cc2)cc1C	inactive
O=C1CSC(c2cccnc2)N1Cc1cccnc1 (stereo not drawn)	inactive
Cc1cc(C)c(C(=O)/C=C/c2ccco2)c(=O)[nH]1	inactive
N#CC(C#N)=Cc1cccn1-c1ccc(C(=O)O)cc1	inactive
CCOC(=O)CN(C(=O)CSc1nnc(COc2ccc(OC)cc2)n1CC)c1ccccc1	inactive
